Laboratory results from publication PMC13494018.

B1: design_610_f34cc193-997c-4684-af32-2a8002718429_2398_dldesign_0_cycle1_af2pred (protein)
chain: AAAEIARRTVEAGVRQAFAASPEEAERLAENLAKIVEGLAGPEVGERVREIVREGLRLAEKFPEYREEIAEETAERAAELVYEALS
B2: design_610_f34cc193-997c-4684-af32-2a8002718429_2308_dldesign_0_cycle1_af2pred (protein)
chain: AAAAEAAAARLAAAKAALAAAQAKGAELAAQSPGAGIGYVWAAAVRLGETLGPEAAALAAQARAAAAAQNRALLAQSAA
B3: design_611_394c5ea9-a0d3-47c4-9d48-89ba6a28fdd0_637_dldesign_0_cycle1_af2pred (protein)
chain: SEETKEVAEAAVNAAEQAIKLAKELGDKEIEEKAKKLKEEAKKAAKKGAEALPEAKKLAREAFTLAAKALALYAKAKA
B4: design_610_f34cc193-997c-4684-af32-2a8002718429_2117_dldesign_0_cycle1_af2pred (protein)
chain: AAAAETASKAGEATIEALKAGAEAARLAEELGLDPAPYHQKAAQAIAALQAGEGSLETVTALKEELEKAAKELKEKV
B5: design_611_394c5ea9-a0d3-47c4-9d48-89ba6a28fdd0_1178_dldesign_0_cycle1_af2pred (protein)
chain: AELLAAAGELAVEAARYAAEADRFGPEAAPAAELFREAQKLAVQANQNPATAAEYYAKAKELMKKGKELMKKAKA
B6: design_610_f34cc193-997c-4684-af32-2a8002718429_1191_dldesign_0_cycle1_af2pred (protein)
chain: AEATGQAYADILVQSARSLAAAGASPEDVVQAMDSIAQAAIDELGEEGKKYAAKGAEKAAEEVKKLNPEAAKAVAKRAEELKKQA
B7: design_610_f34cc193-997c-4684-af32-2a8002718429_1550_dldesign_0_cycle1_af2pred (protein)
chain: SAAIQEQTAKDWAAVLEAAAARSTEAGIRLARAVAEVFRDDPELAEATAAALTNAEVAAALRAALEEARAAAA
B8: design_610_f34cc193-997c-4684-af32-2a8002718429_1816_dldesign_0_cycle1_af2pred (protein)
chain: AEAEALAAQARAHAHKALQEVSLGGDQAEADAHLAKAEEYAAQAKALDPEIGAQTQKIIDQYKALMAQAR
B9: design_611_394c5ea9-a0d3-47c4-9d48-89ba6a28fdd0_705_dldesign_0_cycle1_af2pred (protein)
chain: AEAQEQAKKEYEKAKAVADAALATAKATGDVTAQQAKVLDAAIEAAKKAQELGDGETANKVMQVATKAMTAMAAAG
B10: design_611_394c5ea9-a0d3-47c4-9d48-89ba6a28fdd0_881_dldesign_0_cycle1_af2pred (protein)
chain: GAAEAAKALAKGVAASVKRLAKEGLEEAKKDPEKGRAILENAKTFAEAVKATDPEIGDKALKYVEEAKKEAEKIVKE
B11: design_611_394c5ea9-a0d3-47c4-9d48-89ba6a28fdd0_1184_dldesign_0_cycle1_af2pred (protein)
chain: GEAARERGEELVKEAEAALAAAKAAAAADPAAGLAAANAAIGLAVERMEELARLGPEARPAIERLTAIATELSKLALALKAAL
B12: design_611_394c5ea9-a0d3-47c4-9d48-89ba6a28fdd0_1153_dldesign_0_cycle1_af2pred (protein)
chain: MEEKKKKIEEEANKVIEEATKVAELAKKHPAMRPALIAANAAISMANNAIRNIENVESAEKQLKVAKALMEYAKATAKALLAAA
B13: design_610_f34cc193-997c-4684-af32-2a8002718429_1694_dldesign_0_cycle1_af2pred (protein)
chain: AAAAAELALRSAEALLRSARENAAAGTISPEGLRGAAEVIKDLARYAGELGGPEAAARAEELIAEADAVVA
B14: design_611_394c5ea9-a0d3-47c4-9d48-89ba6a28fdd0_498_dldesign_0_cycle1_af2pred (protein)
chain: AAAATLAQVKELIAQAKADPANAAALLSQAIRLAVTTAIAAAAAGDTAAAVALSQAAIEAMKALDEVSKAA
B15: design_610_f34cc193-997c-4684-af32-2a8002718429_1172_dldesign_0_cycle1_af2pred (protein)
chain: LTEEEAKKLLADAKQLLELAEAALADPRFARTAITAADQAAALAKEAAKHPKVAAEAKALAARAEEVRKAAEEAAA
B16: design_611_394c5ea9-a0d3-47c4-9d48-89ba6a28fdd0_940_dldesign_0_cycle1_af2pred (protein)
chain: MKVEEAGNKAKALLVATANAAIAADPARAQEIAKKMAEGIEKIDKLTEEEKKKLDEYSEEEQAKKVEELGKELAKEIA
B17: design_610_f34cc193-997c-4684-af32-2a8002718429_2276_dldesign_0_cycle1_af2pred (protein)
chain: AAAAAAAAAEAAARAARAKEVGQKTLDAVAARAKELGARSPALGEAEQLRLKSTAAVLAGDEAAAKAYAAQAGAILAAA
B18: design_611_394c5ea9-a0d3-47c4-9d48-89ba6a28fdd0_1283_dldesign_0_cycle1_af2pred (protein)
chain: DTAAAQGLLAGVQAFTRRRFEAAERALRAGDREAMLAAARDLETAADIAEATAKQVPPALAAQAQALAKQARERAEEARRAAEA
B19: design_611_394c5ea9-a0d3-47c4-9d48-89ba6a28fdd0_1121_dldesign_0_cycle1_af2pred (protein)
chain: SSSYEEVTAEMAAITAKAQEGVEAAKKDPAEAKKIAAEIAAKAKEIAASGFSEGAAQMAKNAAARVQKVIDAELAK
B20: design_611_394c5ea9-a0d3-47c4-9d48-89ba6a28fdd0_592_dldesign_0_cycle1_af2pred (protein)
chain: DALKLIEAAAKLAKKIGLEEAAKLAEEAAKLLATGDPEAAGQGVLLLSKAYALAAADPKAAEAAALLRAALAAAAKEAIALARAAR
B21: design_611_394c5ea9-a0d3-47c4-9d48-89ba6a28fdd0_1130_dldesign_0_cycle1_af2pred (protein)
chain: MEEELKKISQAAAQAQQAAIDAKDPALRAELAQAAVEIMKLMDKAAKSTPEEAKKLAEEAEKIAEEAQKKAKASG
B22: design_611_394c5ea9-a0d3-47c4-9d48-89ba6a28fdd0_317_dldesign_0_cycle1_af2pred (protein)
chain: AEAIQKANDALQEALDYLKEMSEIAKTEKLQEAVKQIQEKVGKAAQYAIDAVKNPEKAAEYAKKAKEEAEKAKEIYEKAKKES
B23: design_611_394c5ea9-a0d3-47c4-9d48-89ba6a28fdd0_1451_dldesign_0_cycle1_af2pred (protein)
chain: AQAIEVANKTAAAMKKQAEALAAEGEANPETAWKHYETAAKLYEIAADMVAAAGGDPAVAAALKAKAAEYKAKAKAAKAA
B24: design_611_394c5ea9-a0d3-47c4-9d48-89ba6a28fdd0_765_dldesign_0_cycle1_af2pred (protein)
chain: SSREGAAQLLLDVAKQAAAALKAAGGDEERAKKILEEAKKAAATTFEETQKALAKAAREAVKYQAAVEAA
B25: design_610_f34cc193-997c-4684-af32-2a8002718429_1476_dldesign_0_cycle1_af2pred (protein)
chain: ARAAAIAEEAVRFANAASARALAAAVKTTPEANAQITALVVQLLEEADRARKATDPAEAEAHFEAARALAAEAEAIAAAALA
B26: design_611_394c5ea9-a0d3-47c4-9d48-89ba6a28fdd0_579_dldesign_0_cycle1_af2pred (protein)
chain: DAAAQSKALQAQVAQAQALVEQARAAAADPARARALALQAFRQAQAVNRQAIALGDTATAAAAGEVMVAAARVLAA
B27: design_611_394c5ea9-a0d3-47c4-9d48-89ba6a28fdd0_1531_dldesign_0_cycle1_af2pred (protein)
chain: AQAQVEAMARNAAAGMRALARADGHPDVGEEMAALVLADPVEGARRAVELARERLSPEVAAAVAEIARIQIETA
B28: design_611_394c5ea9-a0d3-47c4-9d48-89ba6a28fdd0_785_dldesign_0_cycle1_af2pred (protein)
chain: LKAEAEKLAKEAAAKAKEAAAAGDAVAALAYQAAANMARSALRADPESAAKLLEVGRALKQQGDATHAAFKA
B29: design_611_394c5ea9-a0d3-47c4-9d48-89ba6a28fdd0_749_dldesign_0_cycle1_af2pred (protein)
chain: AAAEAAAERARQAAKAAMKSLTLAYEALGKPEQAKEDIAKVEKAIEEDPEKGAALARELAAQAAREAIKANAA
B30: design_610_f34cc193-997c-4684-af32-2a8002718429_1837_dldesign_0_cycle1_af2pred (protein)
chain: NQVAAIAAANQALGERAYAEGLALYAADPEANREAARAAFVRAYAYFNAAAGAAIVLGDAAAAAAAQAKAEEAKAHAEALKA
B31: design_611_394c5ea9-a0d3-47c4-9d48-89ba6a28fdd0_264_dldesign_0_cycle1_af2pred (protein)
chain: AADEAAKKAIKQLKASVEAAARNARALAGSPDAPRAVKALKELAKVAAEGALGIAKATKDPEVAKEAKKAAEEIKKIAEETAKEIEA
B32: design_611_394c5ea9-a0d3-47c4-9d48-89ba6a28fdd0_1101_dldesign_0_cycle1_af2pred (protein)
chain: MGGELLLDVMRAAAEAQREIAELGKEKGIPEEVTQALINRVSAAVAAVAKAAIAGDDAAKAAAAAARAAIDATLAEARAL
B33: design_611_394c5ea9-a0d3-47c4-9d48-89ba6a28fdd0_908_dldesign_0_cycle1_af2pred (protein)
chain: AAAAARAAAVAAAEAAAAEAIKELKAAAEEAKTATPEEAAKLMNEMLAKASRQALAMQASGDPAAAAAGARLIAAAVEYAKEIDEAIR
B34: design_611_394c5ea9-a0d3-47c4-9d48-89ba6a28fdd0_577_dldesign_0_cycle1_af2pred (protein)
chain: VAAQLAAAQAKVDDVTAKVAEAKAAAKADPAEGVKIANATIGAAIDAMKAAKTYPPEVAAAAIAALSAQLAEASKIAISAQAKLDA
B35: design_611_394c5ea9-a0d3-47c4-9d48-89ba6a28fdd0_1469_dldesign_0_cycle1_af2pred (protein)
chain: GKERAVEIMRRGLTEVAKEALKVSPEVAGVVQTALAKAIGAAAESMEKALEVLKKGAEEAEKLDPEIGKKVREVLKKVEEAYKE
B36: design_610_f34cc193-997c-4684-af32-2a8002718429_1271_dldesign_0_cycle1_af2pred (protein)
chain: SGRVRQAQRLVEMAEELVETGEKEEAEKGKQLADAARALAEEALRRGDDPEAAKEVLERAKEVEKRAEEAIKA
B37: design_611_394c5ea9-a0d3-47c4-9d48-89ba6a28fdd0_1238_dldesign_0_cycle1_af2pred (protein)
chain: SAADEQAKAIAVASTQSILDQAKKILEEHPEIKEEGEKLVEEIKKLLEKAKTGDAATASKALSESLELYGKLAELAK
B38: design_610_f34cc193-997c-4684-af32-2a8002718429_2230_dldesign_0_cycle1_af2pred (protein)
chain: SADQAEKQKLLAKFNEVSGEALELMEELTKAGDYETVQQVSRLLGQANGLAVAATDAATAKAALKVAEEALKLAKEALKKA

Each binder was assayed against CD276, Q5ZPR3.
Chain of CD276, Q5ZPR3 (Q5ZPR3 whole entry): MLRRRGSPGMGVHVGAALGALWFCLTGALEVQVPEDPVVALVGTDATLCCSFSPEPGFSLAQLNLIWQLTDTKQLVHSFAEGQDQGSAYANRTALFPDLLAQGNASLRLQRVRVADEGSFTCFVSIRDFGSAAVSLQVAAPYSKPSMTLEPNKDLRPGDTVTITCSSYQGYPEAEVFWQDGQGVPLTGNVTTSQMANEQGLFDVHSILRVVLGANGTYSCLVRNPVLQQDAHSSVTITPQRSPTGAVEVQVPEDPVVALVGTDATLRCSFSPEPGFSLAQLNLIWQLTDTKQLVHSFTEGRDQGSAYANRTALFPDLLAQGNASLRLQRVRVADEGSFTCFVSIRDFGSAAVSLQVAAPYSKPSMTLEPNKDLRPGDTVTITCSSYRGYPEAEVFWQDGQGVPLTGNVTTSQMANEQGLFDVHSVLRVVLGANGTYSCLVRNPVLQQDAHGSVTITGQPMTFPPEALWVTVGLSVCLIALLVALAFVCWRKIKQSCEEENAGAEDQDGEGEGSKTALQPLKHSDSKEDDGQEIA

Binding in a display sort, inactive:
B1 not found, B2 not found, B3 not found, B4 not found, B5 not found, B6 not found, B7 not found, B8 not found, B9 not found, B10 not found, B11 not found, B12 not found, B13 not found, B14 not found, B15 not found, B16 not found, B17 not found, B18 not found, B19 not found, B20 not found, B21 not found, B22 not found, B23 not found, B24 not found, B25 not found, B26 not found, B27 not found, B28 not found, B29 not found, B30 not found, B31 not found, B32 not found, B33 not found, B34 not found, B35 not found, B36 not found, B37 not found, B38 not found
